An excerpt weighted towards active compounds, which were near 4.1% of everything screened.
ssDAF12 agonist = S. stercoralis DAF-12 nuclear receptor activators, primary screen, cell-based, luminescence, HEK293, GRIP1 co-expression, lit1-tk-luc; Nuclear hormone receptor DAF-12 (Strongyloides stercoralis); AID 652126, 2013; activation, % at 6.8 µM; HEK293 ssDAF-12/GRIP1 lit1-tk-luc reporter; % of 3 µM dafachronic acid response; 370,000 compounds, 1% hits;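 active = activation above the mean over all tested compounds plus 3 SD, cut at about 0.9% in these data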
hcDAF12 agonist = H. contortus DAF-12 nuclear receptor activators, primary screen, cell-based, luminescence, HEK293, lit1-tk-luc reporter | HEK293 hcDAF-12 lit1-tk-luc reporter; 0% DMSO, 100% Δ7-dafachronic acid | 370,000 compounds, 1.4% hits | activation, % at 6.8 µM | AID 652067, 2013;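 active = activation above the mean of all tested compounds plus 3 SD, cut at about 5.5% in these data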
DAX1 inh-1 = DAX1 (NR0B1) inhibitors on StAR promoter, primary screen, cell-based, luminescence, SF-1 (NR5A1), full-length DAX-1; 370,000 compounds, 1.1% hits; inhibition, % at 6.8 µM; HEK293T StAR-luciferase reporter, SF-1/DAX-1 repression relief;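 active = inhibition above the mean over all tested compounds plus 3 SD, cut at about 3.6% in these data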;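 note: higher inhibition means more luminescence from relief of DAX-1 repression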
hgDAF-12 ag = H. glycines DAF-12 receptor agonists, primary screen, cell-based, luminescence, HEK293, GAL4 fusion, UAS-luciferase; AID 687014, 2013; Nuclear hormone receptor DAF-12 (Heterodera glycines), GAL4 fusion; activation, % at 6.8 µM; HEK293 GAL4-hgDAF12 UAS-luciferase reporter, agonist luminescence; normalized to butyrate control; 370,000 compounds, 1.8% hits;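 active = activation above a cutoff set at the mean of all screened compounds plus 3 SD, cut at about 10% in these data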
DAX1 inh-2 = DAX1 (NR0B1) inhibitors, primary screen, cell-based, HEK293, Gal4-DAX1, luciferase luminescence; HEK293 Gal4-DAX1 luciferase reporter; 340,000 compounds, 0.99% hits; inhibition, % at 6.75 µM; AID 504766, 2011; Nuclear receptor subfamily 0 group B member 1 (Homo sapiens), P51843;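 active = inhibition above the mean over all tested compounds plus 3 SD, cut at about 4.2% in these data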;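 note: inhibition shows as a rise in luminescence from relieved DAX1 repression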
Target sequence (P51843 207-470 limits assumed): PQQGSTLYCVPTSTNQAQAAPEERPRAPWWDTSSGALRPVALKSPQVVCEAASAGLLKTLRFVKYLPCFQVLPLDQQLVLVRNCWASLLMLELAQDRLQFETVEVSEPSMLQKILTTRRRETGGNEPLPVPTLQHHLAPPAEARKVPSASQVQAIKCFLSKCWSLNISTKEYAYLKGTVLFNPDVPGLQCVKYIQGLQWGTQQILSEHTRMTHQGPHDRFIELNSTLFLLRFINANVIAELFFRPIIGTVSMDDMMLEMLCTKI
Of the large screens only hits and unclear results are named; the others gave an inactive call.

COc1ccc(S(=O)(=O)NC(C)C(=O)NCc2cccnc2)cc1OC (stereo unspecified)	DAX1 inh-2 4.5
COc1cccc(CNC(=O)C2CCN(S(=O)(=O)c3ccc4c(c3)CCC(=O)N4)CC2)c1	DAX1 inh-2 5.0
COc1cc(/C=C(/C(=O)c2cccs2)c2nc3ccccc3[nH]2)ccc1O	hgDAF-12 ag 10.8
CCOC(=O)c1cc(-c2ccc(N)cc2)sc1N	none
CC1CCCC(C)N1S(=O)(=O)c1ccc(Cl)cc1 (stereo unspecified)	DAX1 inh-2 4.7
Cc1ccc2nsnc2c1NC(=O)c1cccnc1Cl	ssDAF12 agonist 10
COCc1nnc(NS(=O)(=O)c2ccc(C)cc2)s1	DAX1 inh-2 4.4
CC(C)c1ccc(NC(=O)Cc2cn(C)c3ccccc23)cc1	none
Cc1ccc(SC(=O)c2c([N+](=O)[O-])c(C)nn2C)cc1	DAX1 inh-2 4.5
O=C(CC1SC(=Nc2ccccc2)N(CCc2ccccn2)C1=O)Nc1ccc(F)cc1 (stereo unspecified)	hcDAF12 agonist 6.2
O=C(c1cc(COc2c(F)cccc2F)on1)N1C[C@H]2CC[C@H]1C2	hgDAF-12 ag 11
Cn1c2ccccc2c2nnc(NN)nc21	hcDAF12 agonist 5.7
Cc1ccc(OC(=O)c2cccc(S(=O)(=O)N(C)C)c2)c(-n2nc3ccccc3n2)c1	none
CCSc1cc(N2CCCC2)nc(-c2ccc(Cl)cc2)n1	none
O=C(Nc1ccc2c(c1)OCO2)c1cc(C2CCCN(C(=O)CCc3ccccc3)C2)on1 (stereo unspecified)	none (no result: DAX1 inh-2)
N#CCC(=O)Nc1ccc(C(=O)OCC(=O)NC(=O)Nc2ccc3c(c2)OCCO3)cc1	DAX1 inh-1 4.2
CN(C)c1nnnn1-c1ccc(OC(F)(F)F)cc1	none
COc1cccc(N2CCN(c3ccc(N4C(=O)CCC4=O)cc3[N+](=O)[O-])CC2)c1	DAX1 inh-2 6.6
CN(C)S(=O)(=O)c1cccc(C(=O)OCC(=O)NC2CCCc3ccccc32)c1 (stereo unspecified)	none
NC(=O)CCn1cnc2ccccc21	DAX1 inh-2 4.3
Cc1ccc(CNc2ncccc2-c2nc3cc(Cl)ccc3o2)cc1	none
COc1ccc(-c2nnc(SCC(=O)Nc3ccc(S(=O)(=O)Nc4cc(C)nc(C)n4)cc3)n2-c2ccc(OC)cc2)cc1	none (no result: DAX1 inh-2)
CCOC(=O)c1cc(-c2ccc(OC)cc2OC)nn1-c1ccc(C(=O)O)cc1	none
COc1ccc(C(=O)OCCCN(C)C2CN(Cc3cn(Cc4ccc([N+](=O)[O-])cc4)nn3)S(=O)(=O)C2)cc1OC (stereo unspecified)	none (no result: DAX1 inh-2)
Cc1ccc2c(c1)c1c3n2CCN(CC(N)=O)C3CCC1 (stereo unspecified)	none
CCOC(=O)C1=NOC(C(=O)NCCO)(C(=O)C2CC2)C1 (stereo unspecified)	none (no result: DAX1 inh-2)
O=C(C(=O)N1CCC(CNS(=O)(=O)c2ccc(C(F)(F)F)cc2)CC1)c1cc2ccccc2o1	none (no result: DAX1 inh-2)
O=C1NN=C(CSc2n[nH]c(=S)s2)CS1	none
Cc1cccnc1NC(=O)c1ccc(S(=O)(=O)NCc2ccco2)cc1	none
O=C(O)Cn1c(=S)sc2ccccc21	ssDAF12 agonist 1.0
O=C(NCc1cccs1)C1CCC(CNS(=O)(=O)c2cccc3cccnc23)CC1 (stereo unspecified)	none (no result: DAX1 inh-2)
Cc1nc2ccc(S(=O)(=O)NCC(=O)NCc3cccs3)cc2s1	none (no result: DAX1 inh-2)
COc1ncccc1-c1nnn(-c2ccccc2)n1	ssDAF12 agonist 1.3, hcDAF12 agonist 5.7, hgDAF-12 ag 11
O=C(N/N=C/c1ccc(Cl)cc1Cl)c1ccc2nc[nH]c2c1	none
Cn1c(NCCOc2ccccc2)nc2cc(-c3ccc(F)cc3)sc2c1=O	none (no result: DAX1 inh-2)
Cn1cccc1C(=O)C(=O)Nc1ccccc1	ssDAF12 agonist 1.0, DAX1 inh-1 3.8, hgDAF-12 ag 12.5
CCOC(=O)N/N=C(\C)c1ccc(-n2cnnn2)cc1	hgDAF-12 ag 12.8
COc1ccc2cc(-c3cccnc3)ncc2c1	hgDAF-12 ag 11
O=c1oc(-c2cc3ccccc3o2)nc2sc3c(c12)CCCC3	ssDAF12 agonist 4.2
O=C(Nc1ccc(-c2nc3cc(Cl)ccc3o2)cc1)C1CCCO1 (stereo unspecified)	hgDAF-12 ag 12.0
CCOC(=O)c1cc(C(=O)Nc2ccccc2F)nn1C	hgDAF-12 ag 13.2
O=C(Nc1ccc(N=Nc2ccccc2)cc1)c1ccccc1Cl	DAX1 inh-1 3.9, hgDAF-12 ag 11.3
O=C(NCC1CCCO1)c1cccc2ccccc12 (stereo unspecified)	none
CC(=O)Cn1cnc2sc(-c3ccccc3)cc2c1=O	hgDAF-12 ag 10.8
Cc1ccc(C(=O)N(Cc2ccccc2)C(C)(C)C)cc1C	none
Cc1ccc(N(CN2C(=O)c3ccccc3C2=O)C(=O)c2ccc([N+](=O)[O-])cc2[N+](=O)[O-])cc1	none
CCCCOC(=O)Nc1ccc(C(N)=O)cc1	DAX1 inh-2 4.3
CN1CCCN(S(=O)(=O)c2ccc(Cl)c(Cl)c2)CC1	none
O=C(O)CCc1nc2cc(C(F)(F)F)ccc2n(Cc2ccccc2)c1=O	none
Cc1cc(C)nc(N2CCC(C(=O)N(C)CCc3ccccc3)CC2)n1	none (no result: DAX1 inh-2)
OC1(c2cccc(C(F)(F)F)c2)CCN(CCN2CCCCC2)CC1	ssDAF12 agonist 1.6
CCOC(=O)c1sc(=NC(=O)c2c(F)cccc2F)n(C)c1C	none
CCOC(=O)[C@@H]1c2[nH]c3ccccc3c2C[C@@]2(C(=O)OC)C=CCN12	ssDAF12 agonist 1.5 (no result: DAX1 inh-2)
C/C(=N\NC(=O)c1cccc(C)c1)c1cccc(NC(=O)c2ccco2)c1	none
Cc1ccc(NC(=O)c2ccc(OCC3CCCO3)cc2)cc1 (stereo unspecified)	hgDAF-12 ag 12
CC1CCN(c2ccc(C(=O)O)cc2NS(=O)(=O)c2ccc(F)cc2)CC1	none (no result: DAX1 inh-2)
COc1ccc(-c2nc(CN3CCN(Cc4cccc(Cl)c4)CC3)c(C)o2)cc1	DAX1 inh-2 5.8
Nc1cc(C(=O)O)c(Oc2ccc(Cl)cc2Cl)cc1C(=O)O	none
Fc1ccc(COc2ccc(C(=S)N3CCCC3)cc2)cc1	DAX1 inh-2 4.3
Cc1n[nH]c(=O)c2c(NC(=O)CSc3nn(-c4ccccc4)c(=S)s3)oc(C)c12	ssDAF12 agonist 1.1
